High-throughput results as filed in PubChem.
In the library only some 7.4% were active in any assay of this set; here they are far more common.
ELG1 genotoxic: induces genotoxicity in HEK293T cells with luciferase-tagged ELG1. HEK293T ELG1-luciferase reporter, luminescence, 16 h. Potency, µM (series often up to 46 µM), without a hit: at the top dose activity change, positive = activation, most hits filed as activators. 330,000 tested, 1.3% active. AID 504466; further: % of control where 0% means no effect; nearly all actives have a fitted effect of over 60% in size
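Cells (2,000/well) expressing the ELG1-luciferase fusion are dosed by pin tool and kept 16 hr at 37 °C, 5% CO2. Signal comes from ONE-Glo luciferase reagent after 30 min at room temperature.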
NPC1 promoter act: NPC1 promoter activation | Huh7 NPC1 promoter luciferase reporter, 24 h | Potency, µM (series often up to 9.22 µM), for inactives: at the highest dose activation, usual class: activators | 320,000 tested, 2.4% active; further: % of control where 0% means no effect; nearly all actives have a fitted effect of over 60% in size
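Luminescence from an NPC1 promoter-driven luciferase reporter in stably transfected Huh7 cells was measured after 24 h compound treatment at 37 °C, followed by 10 min ambient incubation with luciferase detection reagent.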
p53 reactivation: restores transcriptional activity of mutant p53. H1299 p53-A138V BP100-luciferase reporter, luminescence, 24 h. Potency, µM (top dose mostly 92.2 µM), without a hit: at the top dose activity change, positive = activation, usual class: activators. 320,000 tested, 0.063% active. AID 504706; further: % of control where 0% means no effect; nearly all actives have a fitted effect of over 45% in size
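p53-null H1299 cells stably carrying temperature-sensitive p53-A138V and a BP100-luciferase reporter were pinned with compounds (4-point, 1:5 series) and held 24 hrs at 37 deg C. Luminescence was read 10 min after detection reagent.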
Rab9 promoter act: activates the Rab9 promoter; Potency, µM (series often up to 9.22 µM), for inactives: top-dose activation, negative = inhibition, usual class: activators; Huh7 Rab9 promoter-luciferase reporter, luminescence, 24 h; 320,000 tested, 2.8% active; AID 485297; further: % of control where 0% means no effect; nearly all actives have a fitted effect of over 60% in size
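Huh7 cells stably carrying a Rab9 promoter-luciferase reporter, 1500 cells per well in OP-MEM I with 10% FBS, treated with compound 24 hours at 37C. Luciferase activity read by luminescence after 10 minutes with Amplite reagent.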
SMN2 splice up: SMN2 splice variant enhancement; HEK293 SMN2-luciferase splicing reporter, luminescence, 30-36 h; Potency, µM (series often up to 46.1 µM), for inactives: at the highest dose activity change, positive = activation, actives largely listed as activators; 210,000 tested, 2.8% active; AID 1458; further: % of control where 0% means no effect; nearly all actives have a fitted effect of over 55% in size
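HEK293 cells carry an SMN2 minigene-luciferase reporter in which exon 7 inclusion puts luciferase in frame. Cells were seeded at 2000 cells/well, attached for 10-12 hours, then exposed to compounds for 30-36 hours at 37C before ONE-Glo luminescence.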
FLuc counter: inhibits or activates purified firefly luciferase, miR-21 counter-screen; purified FLuc, Km substrates, luminescence inhibition; Potency, µM (highest dose often 57.5 µM), for the others: at the highest dose activity change, negative = inhibition, actives largely listed as inhibitors; 360,000 tested, 6.9% active;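 further: plate controls were vehicle for no effect and reference inhibitor for full effect; nearly all actives have a fitted effect of over 55% in size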
Target sequence (P08659 whole entry, looked up): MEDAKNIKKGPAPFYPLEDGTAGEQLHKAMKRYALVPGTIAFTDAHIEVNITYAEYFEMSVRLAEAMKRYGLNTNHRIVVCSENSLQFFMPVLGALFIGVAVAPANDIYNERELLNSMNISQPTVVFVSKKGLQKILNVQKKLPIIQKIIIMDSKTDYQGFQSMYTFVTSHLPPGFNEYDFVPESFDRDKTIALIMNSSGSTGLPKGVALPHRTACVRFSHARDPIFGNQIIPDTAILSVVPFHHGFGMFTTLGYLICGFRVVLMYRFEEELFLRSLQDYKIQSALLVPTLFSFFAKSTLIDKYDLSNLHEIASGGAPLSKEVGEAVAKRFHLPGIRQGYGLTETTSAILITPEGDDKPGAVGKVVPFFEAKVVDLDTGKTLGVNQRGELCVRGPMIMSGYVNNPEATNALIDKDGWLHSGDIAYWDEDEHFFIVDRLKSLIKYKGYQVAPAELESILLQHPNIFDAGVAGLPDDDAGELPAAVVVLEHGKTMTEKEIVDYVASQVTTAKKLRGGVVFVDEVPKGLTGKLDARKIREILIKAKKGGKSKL
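Purified P. pyralis luciferase (10nM final) with 10uM D-luciferin and 10uM ATP (Km levels) in 50mM Tris acetate pH 7.5, 10mM Mg acetate, 0.01% Tween-20, 0.05% BSA; qHTS 6-point titration, ~60 µM downward; luminescence read.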
* hit, by the source's call; ? = inconclusive; . = no result given; ! = not confirmed by another sample; [ ] = remark or other dose. The call rests on the fitted dose curve; in most records, active means well fitted curve in the direction sought with a large enough effect; inconclusive means small, poorly fitted or top-dose-only effect, or another doubt; inactive means no such curve, though single readings can be large; an effect the other way counts as inactive or inconclusive. Potency means the concentration at half of the fitted maximal effect.

SMILES	ELG1 genotoxic	NPC1 promoter act	p53 reactivation	Rab9 promoter act	SMN2 splice up	FLuc counter
COc1ccc2nc(C)c3cc(C)oc3c2c1	-4%	-3%	-1%	-14%	-13%	-2%
CC(NC(=O)c1c(Cl)cnn1C)C1CCCO1 (stereo not given)	-2%	-2%	1%	-3%	.	1%
O=C(CCNc1cc(Cl)cc(Cl)c1)c1cccs1	0%	2%	11%	7%	-15%	-21%
COc1c(C2=CC(=O)N(C)C2=O)c2c(n1C)C(=O)c1ccccc1C2=O	.	.	.	.	-4%	.
CC1=NN(c2nc3ccccc3[nH]2)C(=O)C1Cc1ccccc1 (stereo not given)	26%	-29%	?	-48%	.	?
Cc1ccc2nc(NC(=O)CN3C(=O)C4CC=CCC4C3=O)sc2c1 (stereo not given)	1%	-5%	-3%	1%	13%	11µM*
COc1ccc(OC)c(CCNC(=O)CCCn2c(=O)c3cccn3c3ccc(F)cc32)c1	.	.	.	.	.	4%
CCOC(=O)c1ccc2[nH]c(C)cc(=O)c2c1	4%	-2%	2%	2%	-15%	-2%
Cc1ccccc1OCc1nc(-c2ccc(Br)o2)no1	?	11%	?	8%	11%	17µM*
CC(=O)c1cccc(S(=O)(=O)N2CCC(C(=O)N(C)Cc3ccc(Cl)s3)CC2)c1	-5%	-2%	-6%	-8%	.	1%
CCOC(=O)c1ccc2[nH]c3ccccc3c2c1	10%	18%	?	?	?	19µM*
CCCC[C@@H]1C[C@H]1C(NC(=O)Cc1ccccc1)c1ccc(-c2ccccc2)cc1 (stereo not given in full)	.	.	.	.	-3%	.
CCOc1cc(/C=C2\CCCc3c2nc2ccccc2c3C(=O)O)ccc1OC	1%	-3%	-4%	-3%	.	?
Cc1cc(C(=O)CNCc2ccco2)c(C)n1-c1ccc(F)cc1	?	1.6µM*	?	2µM*	-5%	3.4µM*
c1ccc2[nH]c(SCc3ccc(-c4nnco4)cc3)nc2c1	?	?	16%	3.5µM*	26%	11µM*
O=S(=O)(Nc1cccc(-c2ccc(N3CCCCC3)nn2)c1)c1ccc(Cl)s1	.	.	.	.	.	1.2µM*
O=C(/C=C/c1ccc(F)cc1)c1ccccc1Br	-15%	-3%	?	-4%	-8%	19µM*
O=C(c1cccc(F)c1)N1CCC2(CC1)CCN(c1ncccn1)CC2	.	.	.	.	-39%	.
COc1ccccc1-c1cc(C(=O)Nc2cccnc2)no1	18µM*	?	?	25%	27%	6.7µM*
Cc1cc(C(=O)c2cnc(/N=C/N(C)C)s2)cc(C)c1O	?	-4%	-1%	1%	11%	-9%
Cc1cc(C)c2nc(N3CCCC(C(=O)NC4CCCC4)C3)sc2c1 (stereo not given)	7%[9.26 µM]	30%	4%	?	.	9.5µM*
CC(C)(C)C1CCC(OC(=O)c2ccncc2)CC1 (stereo not given)	1%	-23%	6%	4%	10%	?
CC(C)COc1ccc(-c2nnc(-c3ccco3)o2)cc1	?	0.45µM*	?	0.32µM*	4µM*	1.1µM*
COc1ccc(-c2coc3cc(O)ccc3c2=O)cc1O	13µM*	?	16%	?	.	9.5µM*
CC(C)Cc1nnc(NC(=O)CSc2nc(-c3ccccc3)cc(=O)[nH]2)s1	-3%	0%	0%	4%	.	12µM*
